Experiments:
Assay in all cases: DAPPL (digital affinity profiling via proximity ligation, sequencing); 10 mM Tris-HCl pH 7.5, 50 mM NaCl, 1 mM DTT, 4% glycerol, room temperature, 30 min; GST-TFs on glutathione beads, 16-mer random dsDNA library, 0.1% formaldehyde crosslink after washing; high values mean tight binding
Details in all cases: protein: recombinant; tags: N-terminal GST; dsDNA, one strand shown
[1] = target: T1, FLI1 (Homo sapiens, UniProt Q01543 1-452)
T1 sequence: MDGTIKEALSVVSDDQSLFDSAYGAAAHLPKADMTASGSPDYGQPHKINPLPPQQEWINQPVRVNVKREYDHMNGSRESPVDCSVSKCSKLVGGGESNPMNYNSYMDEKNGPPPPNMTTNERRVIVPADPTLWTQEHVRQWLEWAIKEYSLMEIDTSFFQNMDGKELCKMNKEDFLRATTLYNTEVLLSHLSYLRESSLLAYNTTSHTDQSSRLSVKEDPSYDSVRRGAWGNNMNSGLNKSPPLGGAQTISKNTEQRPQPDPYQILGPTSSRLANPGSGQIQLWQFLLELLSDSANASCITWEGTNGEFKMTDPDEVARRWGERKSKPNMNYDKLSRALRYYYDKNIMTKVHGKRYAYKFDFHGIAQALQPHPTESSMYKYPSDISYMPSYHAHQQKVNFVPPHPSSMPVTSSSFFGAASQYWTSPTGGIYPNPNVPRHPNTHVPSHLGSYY
How it was run: (§1)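 Binding signal is defined as a hexamer's read frequency for one factor over its frequency for the tag-only sample. To obtain reads, GST-fused human transcription factors were expressed in yeast, captured on glutathione beads, barcoded with DNA and pooled with that sample. Pools met 200 nmole of a 16-mer random double-stranded DNA library in Tris/NaCl/DTT/glycerol buffer for 30 min at room temperature before washing, 0.1% formaldehyde crosslinking, proximity ligation (BsaI/T4 ligase, 1 h, 37 °C), PCR and Illumina NextSeq500 sequencing.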

[2] = target: T2, ELK1 (Homo sapiens, UniProt P19419 1-428)
T2 sequence: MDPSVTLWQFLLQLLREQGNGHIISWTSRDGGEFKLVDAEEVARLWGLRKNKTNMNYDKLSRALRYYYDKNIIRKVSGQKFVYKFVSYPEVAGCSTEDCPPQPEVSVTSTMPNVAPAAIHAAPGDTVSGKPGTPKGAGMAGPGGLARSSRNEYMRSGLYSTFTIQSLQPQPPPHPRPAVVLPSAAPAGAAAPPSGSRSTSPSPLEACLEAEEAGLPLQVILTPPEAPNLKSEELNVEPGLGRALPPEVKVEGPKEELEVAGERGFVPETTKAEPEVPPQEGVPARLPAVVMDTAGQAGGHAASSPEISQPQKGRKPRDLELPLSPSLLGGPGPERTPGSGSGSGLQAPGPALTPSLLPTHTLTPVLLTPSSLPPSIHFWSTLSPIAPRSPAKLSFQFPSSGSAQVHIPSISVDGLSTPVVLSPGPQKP
How it was run: as §1

[3] = target: T3, GABPA (Homo sapiens, UniProt Q06546 1-454)
T3 sequence: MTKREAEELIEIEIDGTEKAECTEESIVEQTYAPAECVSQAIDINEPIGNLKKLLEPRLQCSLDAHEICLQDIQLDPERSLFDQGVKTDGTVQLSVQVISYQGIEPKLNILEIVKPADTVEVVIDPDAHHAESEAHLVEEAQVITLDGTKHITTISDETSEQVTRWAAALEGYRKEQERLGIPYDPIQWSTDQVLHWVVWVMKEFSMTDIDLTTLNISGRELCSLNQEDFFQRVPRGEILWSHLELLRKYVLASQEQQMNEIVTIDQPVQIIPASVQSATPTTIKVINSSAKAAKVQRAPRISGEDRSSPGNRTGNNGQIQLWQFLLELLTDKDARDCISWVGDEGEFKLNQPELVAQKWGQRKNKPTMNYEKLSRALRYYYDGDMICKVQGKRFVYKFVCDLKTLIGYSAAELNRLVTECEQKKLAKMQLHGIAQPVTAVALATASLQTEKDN
How it was run: as §1

[4] = target: T4, ERG (Homo sapiens, UniProt P11308 1-479)
T4 sequence: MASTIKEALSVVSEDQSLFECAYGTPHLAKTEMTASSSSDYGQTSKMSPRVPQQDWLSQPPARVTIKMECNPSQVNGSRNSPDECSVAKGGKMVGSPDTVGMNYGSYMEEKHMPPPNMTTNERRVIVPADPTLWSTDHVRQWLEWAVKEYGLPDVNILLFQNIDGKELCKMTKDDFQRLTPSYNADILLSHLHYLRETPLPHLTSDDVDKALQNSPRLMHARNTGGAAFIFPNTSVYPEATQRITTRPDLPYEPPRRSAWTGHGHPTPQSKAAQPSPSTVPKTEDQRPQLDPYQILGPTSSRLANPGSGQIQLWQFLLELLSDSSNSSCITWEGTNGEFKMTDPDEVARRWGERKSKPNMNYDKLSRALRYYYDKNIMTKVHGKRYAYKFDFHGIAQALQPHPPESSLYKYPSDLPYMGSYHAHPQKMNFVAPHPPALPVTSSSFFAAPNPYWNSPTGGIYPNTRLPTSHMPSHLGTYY
How it was run: as §1

[5] = target: ELF1 (Homo sapiens, UniProt P32519 1-619)
ELF1, sequence (P32519 whole entry): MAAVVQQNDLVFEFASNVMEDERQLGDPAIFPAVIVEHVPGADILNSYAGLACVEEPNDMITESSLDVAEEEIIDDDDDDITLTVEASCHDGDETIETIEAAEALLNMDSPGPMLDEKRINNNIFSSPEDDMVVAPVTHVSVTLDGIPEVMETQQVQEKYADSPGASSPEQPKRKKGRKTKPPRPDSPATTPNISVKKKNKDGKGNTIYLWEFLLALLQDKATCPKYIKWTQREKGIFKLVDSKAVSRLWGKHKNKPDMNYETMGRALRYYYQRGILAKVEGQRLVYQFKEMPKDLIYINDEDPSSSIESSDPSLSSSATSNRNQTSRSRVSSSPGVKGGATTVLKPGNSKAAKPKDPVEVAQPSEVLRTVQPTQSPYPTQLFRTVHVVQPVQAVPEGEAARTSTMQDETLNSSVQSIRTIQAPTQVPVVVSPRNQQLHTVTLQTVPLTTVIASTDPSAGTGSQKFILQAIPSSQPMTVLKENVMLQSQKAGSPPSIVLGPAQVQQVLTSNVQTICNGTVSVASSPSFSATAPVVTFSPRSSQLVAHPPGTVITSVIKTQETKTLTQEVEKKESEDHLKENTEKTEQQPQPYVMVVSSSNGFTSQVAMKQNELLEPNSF
How it was run: as §1

[6] = target: T5, EHF (Homo sapiens, UniProt Q9NZC4 1-300)
T5 sequence: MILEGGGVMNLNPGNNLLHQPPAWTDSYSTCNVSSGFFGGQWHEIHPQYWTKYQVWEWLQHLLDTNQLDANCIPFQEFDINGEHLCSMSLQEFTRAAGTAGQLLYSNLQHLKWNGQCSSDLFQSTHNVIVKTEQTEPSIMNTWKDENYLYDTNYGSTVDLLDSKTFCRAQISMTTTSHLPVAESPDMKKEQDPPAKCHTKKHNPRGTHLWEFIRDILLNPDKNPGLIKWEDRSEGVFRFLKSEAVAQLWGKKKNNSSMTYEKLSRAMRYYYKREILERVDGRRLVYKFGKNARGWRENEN
How it was run: as §1

[7] = target: SPI1 (Homo sapiens, UniProt P17947 1-270)
How it was run: as §1

[8] = target: SPIB (Homo sapiens, UniProt Q01892 1-262)
SPIB, sequence (Q01892 whole entry): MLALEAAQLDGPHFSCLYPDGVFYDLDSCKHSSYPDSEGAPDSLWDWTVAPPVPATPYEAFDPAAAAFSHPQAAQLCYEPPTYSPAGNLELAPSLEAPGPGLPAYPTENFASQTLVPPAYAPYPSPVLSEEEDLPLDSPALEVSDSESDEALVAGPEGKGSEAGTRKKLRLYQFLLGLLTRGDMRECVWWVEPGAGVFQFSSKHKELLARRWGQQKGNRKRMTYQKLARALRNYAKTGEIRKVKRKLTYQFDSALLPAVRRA
How it was run: as §1

[9] = target: T6, ELK3 (Homo sapiens, UniProt P41970 1-407)
T6 sequence: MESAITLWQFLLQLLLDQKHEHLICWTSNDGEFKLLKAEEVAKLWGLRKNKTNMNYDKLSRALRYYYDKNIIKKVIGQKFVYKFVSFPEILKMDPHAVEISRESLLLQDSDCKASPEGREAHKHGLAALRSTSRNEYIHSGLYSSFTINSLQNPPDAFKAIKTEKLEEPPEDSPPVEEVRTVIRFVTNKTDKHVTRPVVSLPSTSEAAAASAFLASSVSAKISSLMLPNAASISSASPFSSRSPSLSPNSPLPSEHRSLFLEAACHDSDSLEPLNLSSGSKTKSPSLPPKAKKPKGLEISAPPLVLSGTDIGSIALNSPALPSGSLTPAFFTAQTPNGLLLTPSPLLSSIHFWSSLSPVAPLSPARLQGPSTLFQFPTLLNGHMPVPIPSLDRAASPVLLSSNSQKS
How it was run: as §1

GCATTC
binding signal [1]: 1.15 fold enrichment (6-mer frequency, TF over GST control) | binding signal [2]: 1.16 fold enrichment (6-mer frequency, TF over GST control) | binding signal [3]: 1.18 fold enrichment (6-mer frequency, TF over GST control) | binding signal [4]: 1.12 fold enrichment (6-mer frequency, TF over GST control) | binding signal [5]: 1.13 fold enrichment (6-mer frequency, TF over GST control) | binding signal [6]: 1.07 fold enrichment (6-mer frequency, TF over GST control) | binding signal [7]: 1.15 fold enrichment (6-mer frequency, TF over GST control) | binding signal [8]: 1.12 fold enrichment (6-mer frequency, TF over GST control) | binding signal [9]: 1.03 fold enrichment (6-mer frequency, TF over GST control)

ATCCGA
binding signal [1]: 1.1 fold enrichment (6-mer frequency, TF over GST control) | binding signal [2]: 1.17 fold enrichment (6-mer frequency, TF over GST control) | binding signal [3]: 1.2 fold enrichment (6-mer frequency, TF over GST control) | binding signal [4]: 1.31 fold enrichment (6-mer frequency, TF over GST control) | binding signal [5]: 1.15 fold enrichment (6-mer frequency, TF over GST control) | binding signal [6]: 1.17 fold enrichment (6-mer frequency, TF over GST control) | binding signal [7]: 1.08 fold enrichment (6-mer frequency, TF over GST control) | binding signal [8]: 1.32 fold enrichment (6-mer frequency, TF over GST control) | binding signal [9]: 1.32 fold enrichment (6-mer frequency, TF over GST control)

CCACGA
binding signal [1]: 1.18 fold enrichment (6-mer frequency, TF over GST control) | binding signal [2]: 1.17 fold enrichment (6-mer frequency, TF over GST control) | binding signal [3]: 1.19 fold enrichment (6-mer frequency, TF over GST control) | binding signal [4]: 1.12 fold enrichment (6-mer frequency, TF over GST control) | binding signal [5]: 1.1 fold enrichment (6-mer frequency, TF over GST control) | binding signal [6]: 1.23 fold enrichment (6-mer frequency, TF over GST control) | binding signal [7]: 1.12 fold enrichment (6-mer frequency, TF over GST control) | binding signal [8]: 1.06 fold enrichment (6-mer frequency, TF over GST control) | binding signal [9]: 1.16 fold enrichment (6-mer frequency, TF over GST control)

CGCTCG
binding signal [1]: 1.17 fold enrichment (6-mer frequency, TF over GST control) | binding signal [2]: 1.08 fold enrichment (6-mer frequency, TF over GST control) | binding signal [3]: 1.11 fold enrichment (6-mer frequency, TF over GST control) | binding signal [4]: 1.05 fold enrichment (6-mer frequency, TF over GST control) | binding signal [5]: 1.19 fold enrichment (6-mer frequency, TF over GST control) | binding signal [6]: 1.04 fold enrichment (6-mer frequency, TF over GST control) | binding signal [7]: 1.08 fold enrichment (6-mer frequency, TF over GST control) | binding signal [8]: 1.12 fold enrichment (6-mer frequency, TF over GST control) | binding signal [9]: 1.11 fold enrichment (6-mer frequency, TF over GST control)

CCCTCA
binding signal [1]: 1.28 fold enrichment (6-mer frequency, TF over GST control) | binding signal [2]: 1.11 fold enrichment (6-mer frequency, TF over GST control) | binding signal [3]: 1.18 fold enrichment (6-mer frequency, TF over GST control) | binding signal [4]: 1.16 fold enrichment (6-mer frequency, TF over GST control) | binding signal [5]: 1.19 fold enrichment (6-mer frequency, TF over GST control) | binding signal [6]: 1.1 fold enrichment (6-mer frequency, TF over GST control) | binding signal [7]: 1.12 fold enrichment (6-mer frequency, TF over GST control) | binding signal [8]: 1.25 fold enrichment (6-mer frequency, TF over GST control) | binding signal [9]: 1.19 fold enrichment (6-mer frequency, TF over GST control)

CCCACG
binding signal [1]: 1.17 fold enrichment (6-mer frequency, TF over GST control) | binding signal [2]: 1.2 fold enrichment (6-mer frequency, TF over GST control) | binding signal [3]: 1.26 fold enrichment (6-mer frequency, TF over GST control) | binding signal [4]: 1.09 fold enrichment (6-mer frequency, TF over GST control) | binding signal [5]: 1.19 fold enrichment (6-mer frequency, TF over GST control) | binding signal [6]: 1.2 fold enrichment (6-mer frequency, TF over GST control) | binding signal [7]: 1.08 fold enrichment (6-mer frequency, TF over GST control) | binding signal [8]: 1.16 fold enrichment (6-mer frequency, TF over GST control) | binding signal [9]: 1.29 fold enrichment (6-mer frequency, TF over GST control)

CTCCGC
binding signal [1]: 1.51 fold enrichment (6-mer frequency, TF over GST control) | binding signal [2]: 1.63 fold enrichment (6-mer frequency, TF over GST control) | binding signal [3]: 1.58 fold enrichment (6-mer frequency, TF over GST control) | binding signal [4]: 1.38 fold enrichment (6-mer frequency, TF over GST control) | binding signal [5]: 1.56 fold enrichment (6-mer frequency, TF over GST control) | binding signal [6]: 1.37 fold enrichment (6-mer frequency, TF over GST control) | binding signal [7]: 1.56 fold enrichment (6-mer frequency, TF over GST control) | binding signal [8]: 1.37 fold enrichment (6-mer frequency, TF over GST control) | binding signal [9]: 1.5 fold enrichment (6-mer frequency, TF over GST control)
